Source: PubChem (Broad Institute)
In the library only some 2.9% were active in any assay of this set; here they are far more common.
TRPM1 prom inh: inhibitors of MITF-driven TRPM1 promoter in melanoma cells. AID 488899. 330,000 compounds, 0.83% hits. SK-MEL-5 TRPM1 promoter luciferase, 24 h. inhibition, % at 12.5 µM;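 active = mean inhibition across replicates of 60% or more, whatever share of single replicates reaches that level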
Wnt bcat act: activators of Wnt/beta-catenin signaling; activation, % at 9.35 µM; AID 743398; 300,000 compounds, 1.2% hits; Wnt/beta-catenin reporter cell assay, activator, plate reader; in the data active = activation above about 30%, passing the limit was not always enough;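 note: 0% = neutral control wells and 100% = positive control wells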
MITF TRPM1 HTS: MITF TRPM1 promoter activation in melanoma cells | SK-MEL-5 TRPM1-promoter luciferase, 24 h; % of positive control, neutral wells = 0 | activation, % at 12.5 µM | 300,000 compounds, 0.75% hits | AID 588334;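 active = mean activation of at least 80% with every replicate also reaching 80%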;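 note: 0% = neutral control wells and 100% = parthenolide positive control wells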
PfHsp90 yeast 2: inhibits growth of yeast expressing Plasmodium falciparum Hsp90; S. cerevisiae expressing PfHsp90, BacTiter-Glo ATP, 48 h; yeast lacking PDR1 and PDR3 efflux regulators; inhibition, % at 9.4 µM; 310,000 compounds, 0.32% hits;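 active = every replicate shows inhibition above about 80%, whatever the replicate mean, limit read from the data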;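 note: 0% = DMSO neutral controls and 100% = 20 µM radicicol positive controls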
NSD2 HMT inh: NSD2 (human) methyltransferase inhibition. O96028. NSD2 peptide methylation, AlphaScreen, 120 min. inhibition, % at 12.5 µM. 310,000 compounds, 0.54% hits; in the data active = inhibition above about 50%
Target sequence (O96028 whole entry, looked up): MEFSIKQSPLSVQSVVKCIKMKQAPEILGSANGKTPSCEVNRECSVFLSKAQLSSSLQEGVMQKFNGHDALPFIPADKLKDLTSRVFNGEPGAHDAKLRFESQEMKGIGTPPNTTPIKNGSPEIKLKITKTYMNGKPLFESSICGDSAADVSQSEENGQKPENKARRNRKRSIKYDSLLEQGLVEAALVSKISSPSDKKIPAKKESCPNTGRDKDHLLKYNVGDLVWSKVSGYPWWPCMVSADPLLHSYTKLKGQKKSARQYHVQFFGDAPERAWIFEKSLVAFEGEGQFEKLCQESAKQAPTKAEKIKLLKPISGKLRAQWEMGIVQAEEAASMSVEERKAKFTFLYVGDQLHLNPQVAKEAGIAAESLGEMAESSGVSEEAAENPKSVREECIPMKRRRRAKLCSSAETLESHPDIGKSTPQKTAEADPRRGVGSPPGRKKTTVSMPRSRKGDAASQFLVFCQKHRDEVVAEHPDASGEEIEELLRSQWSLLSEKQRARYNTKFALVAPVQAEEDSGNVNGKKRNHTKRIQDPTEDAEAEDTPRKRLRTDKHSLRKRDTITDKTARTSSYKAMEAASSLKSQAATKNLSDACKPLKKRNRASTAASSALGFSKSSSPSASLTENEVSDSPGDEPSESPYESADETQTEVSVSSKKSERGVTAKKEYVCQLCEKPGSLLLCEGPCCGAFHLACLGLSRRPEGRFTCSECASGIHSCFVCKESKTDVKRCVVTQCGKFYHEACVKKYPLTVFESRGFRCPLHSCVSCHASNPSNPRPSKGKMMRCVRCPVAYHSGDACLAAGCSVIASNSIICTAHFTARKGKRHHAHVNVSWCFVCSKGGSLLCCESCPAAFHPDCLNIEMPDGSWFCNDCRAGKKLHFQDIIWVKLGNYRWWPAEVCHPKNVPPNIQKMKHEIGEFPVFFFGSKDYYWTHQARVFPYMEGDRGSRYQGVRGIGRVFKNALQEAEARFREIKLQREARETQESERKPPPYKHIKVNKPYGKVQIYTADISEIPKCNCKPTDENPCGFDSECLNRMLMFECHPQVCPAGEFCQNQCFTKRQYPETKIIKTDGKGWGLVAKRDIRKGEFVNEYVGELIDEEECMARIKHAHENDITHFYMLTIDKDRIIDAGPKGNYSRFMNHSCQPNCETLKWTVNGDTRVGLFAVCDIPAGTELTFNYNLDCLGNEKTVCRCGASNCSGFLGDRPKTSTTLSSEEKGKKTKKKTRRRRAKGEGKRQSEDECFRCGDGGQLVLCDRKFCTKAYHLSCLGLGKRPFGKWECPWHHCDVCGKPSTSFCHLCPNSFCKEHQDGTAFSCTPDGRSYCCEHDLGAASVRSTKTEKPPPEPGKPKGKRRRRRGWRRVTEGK
N-glyco inh: blocks N-linked glycosylation in D54 reporter cells. reporter increase, % at 12.5 µM. D54 ERlucT glycosylation luciferase reporter, 24 h; percent of 100 nM tunicamycin response. 360,000 compounds, 0.23% hits;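 active = mean luciferase reporter signal, scaled so untreated is 0 and the glycosylation-blocking control 100, at or above a set limit in every replicate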;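 note: luciferase carries N-glycosylation sites so blocking glycosylation raises the light; 0% = median of neutral control wells and 100% = median of 100 nM tunicamycin wells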
* hit, by the source's call; . = no result shown.

SMILES | TRPM1 prom inh | Wnt bcat act | MITF TRPM1 HTS | PfHsp90 yeast 2 | NSD2 HMT inh | N-glyco inh
Cc1cc(C)c(NC(=S)N(CCc2ccncc2)C(C)C)c(C)c1 | 6 | -2 | -2 | -1 | 2 | 1
CCOc1ccc(/C=C/C(=O)Nc2ccc(C(N)=O)cc2)cc1OC | 14 | . | -20 | 0 | -2 | -1
O=C(CSc1nnc(-c2cccnc2)n1-c1ccc(Cl)cc1)Nc1ccc(S(=O)(=O)Nc2nccs2)cc1 | . | . | . | . | 2 | .
Cc1cccc(-n2ncc3c(N4CCCC4)ncnc32)c1 | -48 | 14 | 52 | 22 | 0 | -19
COc1cc(/C=C2\C(=O)NN(c3ccccc3)C2=O)cc([N+](=O)[O-])c1O | 7 | . | -7 | -58 | 34 | 2
O=C(COc1ccc(Cl)cc1Cl)Nc1ccccc1F | -4 | 45* | . | -13 | -4 | -16
CCC(=O)NC(c1cccs1)c1cc(Cl)c2cccnc2c1O (stereo unspecified) | 52 | -6 | -55 | 102* | -2 | -6
Cn1/c(=N/NC(=O)c2ccccc2Br)sc2ccccc21 | -48 | 51* | 48 | -8 | -1 | 1
Cc1ccc(NC(=O)c2ccccc2Cl)c(Cl)c1 | -82 | 2 | 86* | -1 | -8 | -1
Cc1ccc(C(=O)NC(C#N)=C(Cl)Cl)cc1 | . | 77* | . | . | 3 | .
C#CCOCCOCCOCCNc1nc(N2CCN(C(=O)CCCCCCCCCCNC(=O)[C@@H](CCSC)n3cc(CCO)nn3)CC2)nc(N2CCN(C(=O)CCCCCCCCCCNC(=O)[C@H](CCCN=C(N)N)n3cc(C[C@@H](C)CC)nn3)CC2)n1 | 69* | . | -66 | 0 | . | -13
Cc1cc(/C=C2\C(=N)N3N=CSC3=NC2=O)c(C)n1Cc1ccccc1 | -25 | 36* | 22 | 2 | 8 | -1
CN(C)S(=O)(=O)c1ccc2c(c1)C(=O)c1cc(S(=O)(=O)N(C)C)ccc1CC2 | 12 | -5 | -13 | 23 | . | 2
C[C@@H]1CN([C@@H](C)CO)C(=O)CCCn2nncc2CO[C@H]1CN(C)C(=O)Nc1ccc(F)cc1 | . | -1 | . | . | . | 0
O=C(Nc1ccc2c(c1)CCC2)c1ccccc1Br | -51 | 19 | 43 | 6 | -1 | -5
COc1ccc(/C=C/C(=O)c2ccc(OC)cc2OC)c(OC)c1 | -2 | -1 | 3 | 5 | . | -3
CCN(CC)CCCN=C1N[C@@H](c2cccc(F)c2)C(C(=O)OC)=C(C)N1Cc1ccccc1 | 94* | -4 | -94 | -7 | . | -4
CCOc1ccc(OCc2cccc(C(=O)O)c2)cc1 | 93* | -13 | -93 | 30 | 3 | -11
CCOc1ccc(CNC(=O)Cn2ccc3cc(S(=O)(=O)N4CCCCCC4)ccc32)cc1 | -3 | -3 | 2 | 6 | -2 | -3
C=CCNC(=O)c1ccc2c3n(nc2c1)-c1ccccc1CO3 | -32 | 25 | 30 | . | . | -14
O=C1c2cccc(NCCNCCO)c2C(=O)c2cccc(NCCNCCO)c21 | 81* | 29 | -81 | -5 | . | -22
Clc1cccc(CNc2ccn3nc(-c4cccs4)cc3n2)c1 | . | 49* | . | . | -3 | 0
COc1ccc(C2/C=C\CN(C(=O)c3ccccc3)[C@H](Cc3ccccc3)C(=O)N2Cc2ccc(F)cc2)cc1 (stereo partly specified) | -2 | -5 | -3 | -10 | . | -10
Cc1[nH]n(-c2ccccc2)c(=O)c1C(c1cccc([N+](=O)[O-])c1)c1c(C)[nH]n(-c2ccccc2)c1=O | 6 | 3 | -4 | 11 | 24 | 2
Cc1cccc(NC(=O)c2ccc(NC(C)c3ccccc3)c([N+](=O)[O-])c2)n1 (stereo unspecified) | -9 | 1 | 7 | . | 8 | -4
SMILES | TRPM1 prom inh | Wnt bcat act | MITF TRPM1 HTS | PfHsp90 yeast 2 | NSD2 HMT inh | N-glyco inh
Cc1cc(C)cc(NC(=O)NCCCN2CCN(c3ccc(F)cc3)CC2)c1 | . | . | . | . | 21 | .
Cc1cnc(C(=O)Nc2nnc(C(C)C)s2)cn1 | -39 | 32* | . | . | -1 | -4
O=C1c2[nH]nc(-c3ccccc3)c2C(c2ccc(F)cc2)N1Cc1ccccc1 (stereo unspecified) | . | 0 | . | . | . | .
O=C(Nc1cccc(Cl)c1)Nc1ccc2c(c1)OCO2 | -73 | 32* | 43 | -16 | -4 | -5
CN(C)/C=N/c1sc2c(c1C#N)CCCC2 | -24 | 3 | 25 | 24 | 7 | -1
Nc1nc2c(ncn2[C@@H]2O[C@H](C(=O)NCCCN3CCCC3=O)[C@@H](O)[C@H]2O)c(=O)[nH]1 | . | -1 | . | . | . | .
CC(=O)O[C@H]1[C@H](OC(C)=O)C[C@]2(OC(C)=O)C[C@H]1OC2=O | . | . | . | . | 24 | .
CC(C)C(=O)NC(c1ccc(Cl)cc1Cl)c1ccc2cccnc2c1O (stereo unspecified) | 27 | -2 | -27 | 113* | 0 | -9
CNC(CC(=O)c1ccc([N+](=O)[O-])cc1)C(Cl)(Cl)Cl (stereo unspecified) | 90* | . | -90 | 109* | . | 11
